{
  "source": "the supplement of paper PMC11417369",
  "note": "± gives the standard deviation of the averaged measurements. Over roughly 25,000 sequences, “ln(normalized median fluorescence intensity)” has its median near 8.6; the highest 2% begin near 10. Only a selection was taken, and the highest values are over-represented in it overall.",
  "data": [
    {"tested_on": "PfAP2-EXP AP2 domain (GST-tagged)", "assay": "gcPBM binding intensity (ln(normalized median fluorescence intensity)); higher = stronger DNA binding", "summary_of_the_method": "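The highest Masliner-normalised natural-log median intensity across replicate spots of either probe orientation is reported as binding intensity. GST-tagged P. falciparum DNA-binding domains expressed in E. coli were applied for 1 h to an Agilent 4 × 180k array of primer-extended double-stranded 36-bp intergenic genomic probes plus negative controls, and bound protein was detected with Alexa488 anti-GST antibody and scanned at 488 nm.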", "values": [
      {"sequence": "ATATATATATATATATGTACATATTTTTGTTTGATG [XGTACX_site51]", "gcPBM binding intensity (ln)": "10.2 ± 0.81"},
      {"sequence": "AGTAGCATATTCTATTGTACATATATATATATATAT [XGTACX_site2980]", "gcPBM binding intensity (ln)": "10.2 ± 0.56"},
      {"sequence": "AAATAAAATAAAATAAAATAAAATAAAATAAAATAA [XGTACX_negctrl_site142]", "gcPBM binding intensity (ln)": "8.49 ± 0.28"},
      {"sequence": "CACAAACACCCAAACACACACACACCGACATACATA [CACACA_site4410]", "gcPBM binding intensity (ln)": "8.41 ± 0.54"},
      {"sequence": "TATATAGAAAACAAGGCATGCAAATAACAAATTGTG [TGCATGCA_site473]", "gcPBM binding intensity (ln)": "9.85 ± 0.36"},
      {"sequence": "TACAGATATTATTGCACACATATAAAATACCCCCAA [CACACA_site6014]", "gcPBM binding intensity (ln)": "9.53 ± 0.33"},
      {"sequence": "GCATAAATTATCATAACATAAATATAAAAATATAAT [GTGCAC_negctrl_site55]", "gcPBM binding intensity (ln)": "8.36 ± 0.37"},
      {"sequence": "AATACATTTATGAGCTGTACACATTTATTTGAGCTA [XGTACX_site7695]", "gcPBM binding intensity (ln)": "8.51 ± 0.27"},
      {"sequence": "TAAATAATATCTATCACACACGCATATATACATATA [CACACA_site2622]", "gcPBM binding intensity (ln)": "8.32 ± 0.44"},
      {"sequence": "ACTAAAAGATATATAATTTCTTTCTTATTTATTTTT [CACACA_negctrl_site842]", "gcPBM binding intensity (ln)": "8.1 ± 0.35"},
      {"sequence": "TAAACAGACATATAAACACACATATAAACAGACATA [CACACA_site7214]", "gcPBM binding intensity (ln)": "8.69 ± 0.56"},
      {"sequence": "ATAATAAAAAAAATTAGTACATATATAAATATAAAT [XGTACX_site1937]", "gcPBM binding intensity (ln)": "8.3 ± 0.33"},
      {"sequence": "TTGTTCTTTCAAATTATACACACCAAAAAAAAAAAA [CACACA_site3070]", "gcPBM binding intensity (ln)": "8.53 ± 0.4"},
      {"sequence": "CATACATACATACATACATGCATACATACATACATA [TGCATGCA_site218]", "gcPBM binding intensity (ln)": "9.3 ± 0.26"},
      {"sequence": "ATATATTTATTTATATGTACATATTATATATTATAG [XGTACX_site3371]", "gcPBM binding intensity (ln)": "8.55 ± 0.35"},
      {"sequence": "AGTGAAATTTTAGTCACACAGTTTTATCTTTAAGAA [CACACA_site5202]", "gcPBM binding intensity (ln)": "8.12 ± 0.52"},
      {"sequence": "AAAAAAAAAAAAAAGCGTACAAATAAAATATATTTA [XGTACX_site7195]", "gcPBM binding intensity (ln)": "8.52 ± 0.49"},
      {"sequence": "TATATATATATATATACATGCATACATATACATACA [TGCATGCA_site897]", "gcPBM binding intensity (ln)": "10.2 ± 0.5"},
      {"sequence": "TAATTATATGTATACACACACATACATTTACATAAC [CACACA_site3238]", "gcPBM binding intensity (ln)": "8.66 ± 0.52"},
      {"sequence": "AAAATACCCGGACACACACACATATATATATATATT [CACACA_site6137]", "gcPBM binding intensity (ln)": "8.83 ± 0.31"},
      {"sequence": "AAAAATTAACAAAAGGTGCAAACAAATAGTGGTTTT [GTGCAC_site9998]", "gcPBM binding intensity (ln)": "8.865 ± 0.049"},
      {"sequence": "AGAAATGAAATATACACACATACATATATACATATA [CACACA_site4033]", "gcPBM binding intensity (ln)": "8.49 ± 0.27"},
      {"sequence": "ATTATTTAGAAATGAGCACACAAAAAGAAGAATTTT [CACACA_site7913]", "gcPBM binding intensity (ln)": "8.65 ± 0.52"},
      {"sequence": "AATAAATATAAATACACACCCATATATATATATATA [CACACA_site5436]", "gcPBM binding intensity (ln)": "10.2 ± 0.35"},
      {"sequence": "AAAAAAAAAAAAAAGACACACATATATATATATATA [CACACA_site633]", "gcPBM binding intensity (ln)": "10 ± 0.31"},
      {"sequence": "TTTATAAAAATGAACACACACATATAAATATAAATA [CACACA_site7607]", "gcPBM binding intensity (ln)": "8.65 ± 0.44"}
    ]}
  ]
}
